# Values joined by “and” are separate entries in the source; they are usually repeats but may differ in a detail not shown here. Equal values may be shown once. About 79,000 compounds went through this panel and 15% of them were active in at least one assay; those are over-represented in the sample as a whole. The source holds several records for some structures; these can differ, active in one and inactive in another. Active and inactive are the calls of the source. No stated cut-off is given here; in the data, active means growth inhibition above about 70%; inactive means the rest.
# Experiments:
# [1] = NCI Yeast Anticancer Drug Screen. Data for the rad50 strain (AID 155);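 further: 0% = growth of vehicle-only cultures of the same strain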; settings: S. cerevisiae rad50 strain growth inhibition, stronger effect = higher value
# Summary of the method: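 Vehicle-treated cultures provide the reference for the growth inhibition reported for compound-exposed, repair-deficient yeast.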
# [2] = NCI Yeast Anticancer Drug Screen. Data for the mec2-1 strain (AID 157); settings: S. cerevisiae mec2-1 strain, stronger effect = higher value
# Summary of the method: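 Growth inhibition is read against vehicle-treated controls after compound exposure of the mec2-1 yeast strain, which is defective in DNA damage repair or cell cycle control.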
# [3] = NCI Yeast Anticancer Drug Screen. Data for the sgs1 mgt1 strain (AID 161);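 further: 0% = growth of cultures given vehicle only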; settings: S. cerevisiae sgs1 mgt1 strain, stronger effect = higher value
# Summary of the method: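 Growth of a repair-deficient yeast mutant was monitored after compound treatment and expressed as inhibition relative to vehicle-treated cultures.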
# [4] = NCI Yeast Anticancer Drug Screen. Data for the cln2 rad14 strain (AID 165);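 further: 0% = growth equal to vehicle treated cultures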; settings: S. cerevisiae cln2 rad14 strain, stronger effect = higher value
# Summary of the method: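 Growth inhibition, relative to vehicle-treated controls, is the read-out. The test organism is a yeast strain with defined genetic alterations, cln2 rad14.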
# [5] = NCI Yeast Anticancer Drug Screen. Data for the bub3 strain (AID 167); settings: S. cerevisiae bub3 mutant strain, stronger effect = higher value
# Summary of the method: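 Mutant yeast screening strain plus compound; vehicle-treated cultures serve as the 0% inhibition reference.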
# [6] = NCI Yeast Anticancer Drug Screen. Data for the mlh1 rad18 strain (AID 175); settings: S. cerevisiae mlh1 rad18 strain growth inhibition, stronger effect = higher value
# Summary of the method: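 Cells of a genetically altered yeast strain, deficient in DNA damage repair, were treated with compound. Their growth was then compared with that of vehicle-treated cultures to give inhibition.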
# [7] = NCI Yeast Anticancer Drug Screen. Data for the rad50EPP+ strain (AID 151);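 further: 0% = growth of vehicle-treated control cultures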; settings: S. cerevisiae rad50 mutant strain, stronger effect = higher value
# Summary of the method: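 rad50EPP+ yeast treated with test compounds. Readout: growth vs vehicle control.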
# [8] = NCI Yeast Anticancer Drug Screen. Data for the mgt1 strain (AID 153); settings: S. cerevisiae mgt1 mutant growth inhibition, stronger effect = higher value
# Summary of the method: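 Growth inhibition relative to vehicle controls was scored for the mgt1 yeast strain after compound exposure.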
# [9] = NCI Yeast Anticancer Drug Screen. Data for the rad14 strain (AID 159);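 further: 0% = growth of vehicle-treated control cultures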; settings: S. cerevisiae rad14 strain growth inhibition, stronger effect = higher value
# Summary of the method: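 Inhibition of growth is reported for a repair-deficient yeast mutant following compound treatment, calculated relative to cultures that received vehicle.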
# [10] = NCI Yeast Anticancer Drug Screen. Data for the CLN2oe strain (AID 163);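 further: 0% = growth of vehicle-only control cultures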; settings: S. cerevisiae CLN2oe strain, stronger effect = higher value
# Summary of the method: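 Compound-treated yeast; growth vs vehicle ctrl = % inhibition. Genetically altered strain (cell-cycle control).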
# [11] = NCI Yeast Anticancer Drug Screen. Data for the wt2 strain (AID 169); settings: S. cerevisiae wt2 strain growth inhibition, stronger effect = higher value
# Summary of the method: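 Compound exposure of yeast; growth compared with vehicle controls; inhibition reported.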
# [12] = NCI Yeast Anticancer Drug Screen. Data for the mlh1 strain (AID 171);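 further: 0% = growth of vehicle-treated control cultures of the same strain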; settings: S. cerevisiae mlh1 strain growth inhibition, stronger effect = higher value
# Summary of the method: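 Compounds are applied to a genetically altered yeast strain, and its growth is compared with that of vehicle-treated cultures to give percent inhibition.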
# [13] = NCI Yeast Anticancer Drug Screen. Data for the sgs1 strain (AID 173);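 further: 0% = growth of vehicle-only control cultures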; settings: S. cerevisiae sgs1 mutant, stronger effect = higher value
# Summary of the method: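 Compounds applied to genetically altered yeast; growth compared with vehicle-treated cultures to give % inhibition.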
# [14] = NCI Yeast Anticancer Drug Screen. Data for the rad18 strain (AID 177); settings: S. cerevisiae rad18 mutant growth inhibition, stronger effect = higher value
# Summary of the method: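 Compounds are applied to a repair-deficient yeast strain, and growth is compared with that of vehicle-treated cultures to give percent inhibition.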
# [15] = at 5.0 µM (retest, dose inferred, filed as 0.5)
# [16] = at 50.0 µM (retest, dose inferred, filed as 5.0)
smiles,measurement,setting,value
CCCCCCCCCCCC[N+](C)(C)Cc1ccccc1 (tested in a mixture with another compound),growth inhibition,[1]; [15],79% (active) and 69% (inactive) and 58% (inactive)
same,growth inhibition,[1]; [16],99% (active)
same,growth inhibition,[1]; at 50.0 µM,98% (active) and 99.6% (active) and 97.7% (active)
same,growth inhibition,[2]; [15],79% (active) and 55% (inactive) and 44% (inactive)
same,growth inhibition,[2]; [16],100% (active)
same,growth inhibition,[2]; at 50.0 µM,99.7% (active) and 99.8% (active) and 86.8% (active)
same,growth inhibition,[3]; [15],93% (active) and 95% (active) and 89% (active)
same,growth inhibition,[3]; [16],100% (active) and 99% (active)
same,growth inhibition,[3]; at 50.0 µM,99.7% (active) and 99.8% (active) and 99.5% (active)
same,growth inhibition,[4]; [15],66% (inactive) and 58% (inactive) and 61% (inactive)
same,growth inhibition,[4]; [16],99% (active)
same,growth inhibition,[4]; at 50.0 µM,98.5% (active) and 97.3% (active) and 96% (active)
same,growth inhibition,[5]; [15],93% (active) and 76% (active)
same,growth inhibition,[5]; [16],100% (active) and 99% (active)
same,growth inhibition,[5]; at 50.0 µM,99.8% (active) and 99.3% (active) and 98.3% (active)
same,growth inhibition,[6]; [15],94% (active) and 74% (active) and 78% (active)
same,growth inhibition,[6]; [16],100% (active)
same,growth inhibition,[6]; at 50.0 µM,99.5% (active) and 98.9% (active)
O=C1C(C(O)(C(F)(F)F)C(F)(F)F)CCC1C(O)(C(F)(F)F)C(F)(F)F (configuration not stated),growth inhibition,[7]; at 1.2 µM,-3% (inactive)
same,growth inhibition,[7]; at 3.7 µM,-2% (inactive)
same,growth inhibition,[7]; at 11.0 µM,3% (inactive)
same,growth inhibition,[7]; at 33.0 µM,18% (inactive)
same,growth inhibition,[7]; at 100.0 µM,10% (inactive)
same,growth inhibition,[8]; at 1.2 µM,1% (inactive)
same,growth inhibition,[8]; at 3.7 µM,2% (inactive)
same,growth inhibition,[8]; at 11.0 µM,8% (inactive)
same,growth inhibition,[8]; at 33.0 µM,9% (inactive)
same,growth inhibition,[8]; at 100.0 µM,34% (inactive)
same,growth inhibition,[1]; at 1.2 µM,-4% (inactive)
same,growth inhibition,[1]; at 3.7 µM,-14% (inactive)
same,growth inhibition,[1]; [15],2% (inactive)
same,growth inhibition,[1]; at 11.0 µM,-22% (inactive)
same,growth inhibition,[1]; at 33.0 µM,3% (inactive)
same,growth inhibition,[1]; [16],33% (inactive)
same,growth inhibition,[1]; at 50.0 µM,22.3% (inactive)
same,growth inhibition,[1]; at 100.0 µM,30% (inactive)
same,growth inhibition,[9]; at 1.2 µM,4% (inactive)
same,growth inhibition,[9]; at 3.7 µM,6% (inactive)
same,growth inhibition,[9]; at 11.0 µM,14% (inactive)
same,growth inhibition,[9]; at 33.0 µM,28% (inactive)
same,growth inhibition,[9]; at 100.0 µM,49% (inactive)
same,growth inhibition,[3]; [15],4% (inactive)
same,growth inhibition,[3]; [16],54% (inactive)
same,growth inhibition,[3]; at 50.0 µM,67.3% (inactive)
same,growth inhibition,[10]; at 1.2 µM,5% (inactive)
same,growth inhibition,[10]; at 3.7 µM,2% (inactive)
same,growth inhibition,[10]; at 11.0 µM,8% (inactive)
same,growth inhibition,[10]; at 33.0 µM,27% (inactive)
same,growth inhibition,[10]; at 100.0 µM,42% (inactive)
same,growth inhibition,[5]; at 1.2 µM,-1% (inactive)
same,growth inhibition,[5]; at 3.7 µM,0% (inactive)
same,growth inhibition,[5]; [15],-12% (inactive)
same,growth inhibition,[5]; at 11.0 µM,0% (inactive)
same,growth inhibition,[5]; at 33.0 µM,11% (inactive)
same,growth inhibition,[5]; [16],32% (inactive)
same,growth inhibition,[5]; at 50.0 µM,28.4% (inactive)
same,growth inhibition,[5]; at 100.0 µM,24% (inactive)
same,growth inhibition,[11]; at 1.2 µM,1% (inactive)
same,growth inhibition,[11]; at 3.7 µM,4% (inactive)
same,growth inhibition,[11]; at 11.0 µM,8% (inactive)
same,growth inhibition,[11]; at 33.0 µM,23% (inactive)
same,growth inhibition,[11]; at 100.0 µM,39% (inactive)
same,growth inhibition,[12]; at 1.2 µM,5% (inactive)
same,growth inhibition,[12]; at 3.7 µM,7% (inactive)
same,growth inhibition,[12]; at 11.0 µM,11% (inactive)
same,growth inhibition,[12]; at 33.0 µM,22% (inactive)
same,growth inhibition,[12]; at 100.0 µM,33% (inactive)
same,growth inhibition,[13]; at 1.2 µM,3% (inactive)
same,growth inhibition,[13]; at 3.7 µM,8% (inactive)
same,growth inhibition,[13]; at 11.0 µM,9% (inactive)
same,growth inhibition,[13]; at 33.0 µM,28% (inactive)
same,growth inhibition,[13]; at 100.0 µM,43% (inactive)
O=Cn1c2ccccc2c2ccccc21,growth inhibition,[7]; at 1.2 µM,-54% (inactive)
same,growth inhibition,[7]; at 3.7 µM,-27% (inactive)
same,growth inhibition,[7]; at 11.0 µM,0% (inactive)
same,growth inhibition,[7]; at 33.0 µM,10% (inactive)
same,growth inhibition,[7]; at 100.0 µM,91% (active)
same,growth inhibition,[1]; at 1.2 µM,-42% (inactive)
same,growth inhibition,[1]; at 3.7 µM,-4% (inactive)
same,growth inhibition,[1]; [15],63% (inactive)
same,growth inhibition,[1]; at 11.0 µM,9% (inactive)
same,growth inhibition,[1]; at 33.0 µM,-1% (inactive)
same,growth inhibition,[1]; [16],90% (active)
same,growth inhibition,[1]; at 50.0 µM,64.2% (inactive)
same,growth inhibition,[1]; at 100.0 µM,82% (active)
same,growth inhibition,[2]; at 1.2 µM,-51% (inactive)
same,growth inhibition,[2]; at 3.7 µM,-30% (inactive)
same,growth inhibition,[2]; [15],57% (inactive)
same,growth inhibition,[2]; at 11.0 µM,-33% (inactive)
same,growth inhibition,[2]; at 33.0 µM,-23% (inactive)
same,growth inhibition,[2]; [16],90% (active)
same,growth inhibition,[2]; at 50.0 µM,44.4% (inactive)
same,growth inhibition,[2]; at 100.0 µM,31% (inactive)
same,growth inhibition,[9]; at 1.2 µM,-32% (inactive)
same,growth inhibition,[9]; at 3.7 µM,-20% (inactive)
same,growth inhibition,[9]; at 11.0 µM,-19% (inactive)
same,growth inhibition,[9]; at 33.0 µM,-20% (inactive)
same,growth inhibition,[9]; at 100.0 µM,25% (inactive)
same,growth inhibition,[10]; at 1.2 µM,-12% (inactive)
same,growth inhibition,[10]; at 3.7 µM,-15% (inactive)
same,growth inhibition,[10]; at 11.0 µM,1% (inactive)
same,growth inhibition,[10]; at 33.0 µM,-21% (inactive)
same,growth inhibition,[10]; at 100.0 µM,39% (inactive)
same,growth inhibition,[4]; [15],59% (inactive)
same,growth inhibition,[4]; [16],74% (active)
same,growth inhibition,[4]; at 50.0 µM,20.6% (inactive)
same,growth inhibition,[5]; at 1.2 µM,-26% (inactive)
same,growth inhibition,[5]; at 3.7 µM,-8% (inactive)
same,growth inhibition,[5]; [15],42% (inactive)
same,growth inhibition,[5]; at 11.0 µM,13% (inactive)
same,growth inhibition,[5]; at 33.0 µM,-21% (inactive)
same,growth inhibition,[5]; [16],66% (inactive)
same,growth inhibition,[5]; at 50.0 µM,60.9% (inactive)
same,growth inhibition,[5]; at 100.0 µM,60% (inactive)
same,growth inhibition,[11]; at 1.2 µM,-12% (inactive)
same,growth inhibition,[11]; at 3.7 µM,-21% (inactive)
same,growth inhibition,[11]; at 11.0 µM,-7% (inactive)
same,growth inhibition,[11]; at 33.0 µM,-18% (inactive)
same,growth inhibition,[11]; at 100.0 µM,46% (inactive)
same,growth inhibition,[12]; at 1.2 µM,-18% (inactive)
same,growth inhibition,[12]; at 3.7 µM,-17% (inactive)
same,growth inhibition,[12]; at 11.0 µM,4% (inactive)
same,growth inhibition,[12]; at 33.0 µM,-2% (inactive)
same,growth inhibition,[12]; at 100.0 µM,65% (inactive)
same,growth inhibition,[13]; at 1.2 µM,-32% (inactive)
same,growth inhibition,[13]; at 3.7 µM,-37% (inactive)
same,growth inhibition,[13]; at 11.0 µM,-8% (inactive)
same,growth inhibition,[13]; at 33.0 µM,-15% (inactive)
same,growth inhibition,[13]; at 100.0 µM,57% (inactive)
same,growth inhibition,[6]; [15],54% (inactive)
same,growth inhibition,[6]; [16],97% (active)
same,growth inhibition,[6]; at 50.0 µM,70.8% (active)
same,growth inhibition,[14]; at 1.2 µM,-41% (inactive)
same,growth inhibition,[14]; at 3.7 µM,-32% (inactive)
same,growth inhibition,[14]; at 11.0 µM,-26% (inactive)
same,growth inhibition,[14]; at 33.0 µM,-21% (inactive)
same,growth inhibition,[14]; at 100.0 µM,65% (inactive)
